# PubChem BioAssay (NCI)
# Compounds without any hit were thinned out: in the full panel of roughly 79,000, 15% have a hit. Values without a mark were called inactive. Active and inactive are the calls of the source. No stated cut-off is given here; in the data, active means growth inhibition above about 70%; inactive means the rest.
# Experiment: NCI Yeast Anticancer Drug Screen. Data for the rad14 strain (AID 159);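 further: 0% = growth of vehicle-treated control cultures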
# Details: S. cerevisiae rad14 strain growth inhibition; at 1.2 µM; active compounds read high
# Summary of the method: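 Inhibition of growth is reported for a repair-deficient yeast mutant following compound treatment, calculated relative to cultures that received vehicle.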
row,SMILES,growth inhibition
1,O=C1/C(=C/c2ccccc2)CCCC1CN1CCCCC1 (stereo not drawn),48%
2,C#CCN(Cc1ccc2nc(N)[nH]c(=O)c2c1)c1ccc(C(=O)NC(CCC(=O)O)C(=O)O)cc1 (stereo not drawn),-2%
3,CCOC1(c2cccc([N+](=O)[O-])c2)c2ccccc2Oc2ccccc21,0%
4,O=C(O)CNC(=S)Nc1ccccc1,-47%
5,N/C(=N/N=C/c1cc(Br)cc(Br)c1O)NO,-19%
6,C[Si](C)(C)/C=C/CCNC(C#N)c1ccccc1 (stereo not drawn),-6%
7,CCCCCCCCCCCCCCCCOP(=O)(O)OCC(N)C(=O)O (stereo not drawn),4%
8,CC1=C(C(=O)NCc2ccccc2)C(c2ccccc2)C(C(=O)NCc2ccccc2)=C(C)N1,1%
9,O=[N+]([O-])c1cc(S(=O)(=O)Nc2ccccc2)ccc1Nc1ccccc1,-26%
10,COc1cc2ccnc(-c3c4ccccc4c(N)c4c(OC)c(OC)ccc34)c2cc1OC,1%
11,CCOC(=O)C(Br)C(Br)c1ccccc1Cl (stereo not drawn),0%
12,CCOC(=O)C1=C(C)NC(C)=C(C(=O)OCCNC(=O)c2ccc(N=[N+]=[N-])cc2)C1c1ccccc1C(F)(F)F (stereo not drawn),0%
13,Cc1cc(C)c(NC(=S)NC(=O)c2ccccc2)cc1C,-40%
14,CNCCCNc1c2ccccc2nc2cccc([N+](=O)[O-])c12,84% (active)
15,COc1c(O)c(C=O)c(Br)c(C=O)c1O,1%
16,Cc1c(C)c(C)c(CSC(=N)N)c(C)c1C,-31%
17,O=C(CSC(=S)N1CCCCC1)Nc1nc2c(s1)CCCC2,-9%
18,CNC(=O)OCc1c(COC(=O)NC)c(-c2ccc(Cl)cc2)n2c1CCC2,-34%
19,CC(=O)OC1CC2C(C)(C)C(=O)C=C[C@]2(C)C2CCC3(C)C(=CCC3[C@H](CO)C[C@H](O)C(=O)C(C)(C)O)[C@]12C (stereo partly drawn),-42%
20,CCCCCCOC(=O)NCCOC(=O)Nc1ccccc1,6%

row,SMILES,growth inhibition
1,C[C](C)(C)[Ge]([O][Ge]([c]1ccccc1)[c]1ccccc1)([O][Ge]([c]1ccccc1)[c]1ccccc1)[C](C)(C)C,-4%
2,CCc1c(Cl)c(C)cc(O)c1Cl,-8%
3,Cc1nc(Nc2ccccc2[N+](=O)[O-])sc1C(=O)CC(=O)C(=O)Nc1c(C(C)C)cccc1C(C)C,0%
4,O=[N+]([O-])c1cccc2nc3ccccc3c(NCCCn3ccnc3[N+](=O)[O-])c12,17%
5,CCCCCCC(O)CNCc1ccnc2ccc(OC)cc12 (stereo not drawn),13%
6,Cc1c2cccc(Sc3ccccc3)c2c2c3c(cccc13)[S+](c1ccccc1)C2 (stereo not drawn),-1%
7,C=C1CCC(O)C/C1=C/C=C1\CCCC2(C)C1CCC2C(C)CCCC(C)C (stereo not drawn),-14%
8,NC1=NNC2(C(N)=N1)c1ccccc1-c1ccccc12,-18%
9,COc1cc2cc3c4cc(OC)c(OC)cc4cc[n+]3c(C)c2cc1OC,-27%
10,COC(=O)NC1C(C)OC(OC2C/C=C(/C)C3C=CC4C(OC5CC(OC6CC(O)C(OC7CC(O)C(OC)C(C)O7)C(C)O6)C(O)C(C)O5)C(C)CC(C)C4C3(C)/C(O)=C3\C(=O)OC4(CC(C)C(CO)=CC4/C=C\2C)C3=O)CC1(C)[N+](=O)[O-] (stereo not drawn),13%
11,O=C1CSC(c2cccc(Cl)c2)N1c1ccc(-c2ccc(-n3c(-c4ccccc4)nc4ccccc4c3=O)cc2)cc1 (stereo not drawn),7%
12,CCOC(=O)C(C(=O)OCC)=P(c1ccccc1)(c1ccccc1)c1ccccc1,0%
13,COc1ccc(N=CN(C)C)c(C)c1,-63%
14,Cc1cc(S(=O)(=O)Nc2nnc3cnc4ccccc4n23)c(S)cc1Cl,-1%
15,O=C(Oc1ccc2c(c1)CN(Cc1ccccc1)CO2)c1ccccc1,4%
16,CN(C)[C@@H]1C(=O)C(C(N)=O)=C(O)[C@@]2(O)C(=O)C3=C(O)c4c(O)cccc4C[C@H]3C[C@@H]12,0%
17,O=[N+]([O-])c1ccc2c(c1)/C(=N/N=C1c3ccccc3Cc3ccccc31)c1cc([N+](=O)[O-])cc([N+](=O)[O-])c1-2,16%
18,Cc1nc2c(Br)cc(Br)cc2c(=O)n1-c1ccccc1NC1OCC(O)C(O)C1O (stereo not drawn),2%
19,Cc1cc(N(CCOS(C)(=O)=O)CCOS(C)(=O)=O)ccc1C=Nc1ccc(-c2nc(Cc3ccccc3)sc2C)cc1,3%

# Same assay, conditions: S. cerevisiae rad14 strain growth inhibition; at 3.7 µM; active compounds read high
row,SMILES,growth inhibition
1,O=C1/C(=C/c2ccccc2)CCCC1CN1CCCCC1 (stereo not drawn),70% (active)
2,C#CCN(Cc1ccc2nc(N)[nH]c(=O)c2c1)c1ccc(C(=O)NC(CCC(=O)O)C(=O)O)cc1 (stereo not drawn),18%
3,CCOC1(c2cccc([N+](=O)[O-])c2)c2ccccc2Oc2ccccc21,2%
4,O=C(O)CNC(=S)Nc1ccccc1,-41%
5,N/C(=N/N=C/c1cc(Br)cc(Br)c1O)NO,-1%
6,C[Si](C)(C)/C=C/CCNC(C#N)c1ccccc1 (stereo not drawn),3%
7,CCCCCCCCCCCCCCCCOP(=O)(O)OCC(N)C(=O)O (stereo not drawn),-4%
8,CC1=C(C(=O)NCc2ccccc2)C(c2ccccc2)C(C(=O)NCc2ccccc2)=C(C)N1,4%
9,O=[N+]([O-])c1cc(S(=O)(=O)Nc2ccccc2)ccc1Nc1ccccc1,-29%
10,COc1cc2ccnc(-c3c4ccccc4c(N)c4c(OC)c(OC)ccc34)c2cc1OC,1%
11,CCOC(=O)C(Br)C(Br)c1ccccc1Cl (stereo not drawn),10%
12,CCOC(=O)C1=C(C)NC(C)=C(C(=O)OCCNC(=O)c2ccc(N=[N+]=[N-])cc2)C1c1ccccc1C(F)(F)F (stereo not drawn),-4%
13,Cc1cc(C)c(NC(=S)NC(=O)c2ccccc2)cc1C,-48%
14,CNCCCNc1c2ccccc2nc2cccc([N+](=O)[O-])c12,93% (active)
15,COc1c(O)c(C=O)c(Br)c(C=O)c1O,4%
16,Cc1c(C)c(C)c(CSC(=N)N)c(C)c1C,-27%
17,O=C(CSC(=S)N1CCCCC1)Nc1nc2c(s1)CCCC2,-14%
18,CNC(=O)OCc1c(COC(=O)NC)c(-c2ccc(Cl)cc2)n2c1CCC2,-31%
19,CC(=O)OC1CC2C(C)(C)C(=O)C=C[C@]2(C)C2CCC3(C)C(=CCC3[C@H](CO)C[C@H](O)C(=O)C(C)(C)O)[C@]12C (stereo partly drawn),-46%
20,CCCCCCOC(=O)NCCOC(=O)Nc1ccccc1,7%

row,SMILES,growth inhibition
1,C[C](C)(C)[Ge]([O][Ge]([c]1ccccc1)[c]1ccccc1)([O][Ge]([c]1ccccc1)[c]1ccccc1)[C](C)(C)C,1%
2,CCc1c(Cl)c(C)cc(O)c1Cl,-46%
3,Cc1nc(Nc2ccccc2[N+](=O)[O-])sc1C(=O)CC(=O)C(=O)Nc1c(C(C)C)cccc1C(C)C,-2%
4,O=[N+]([O-])c1cccc2nc3ccccc3c(NCCCn3ccnc3[N+](=O)[O-])c12,73% (active)
5,CCCCCCC(O)CNCc1ccnc2ccc(OC)cc12 (stereo not drawn),32%
6,Cc1c2cccc(Sc3ccccc3)c2c2c3c(cccc13)[S+](c1ccccc1)C2 (stereo not drawn),17%
7,C=C1CCC(O)C/C1=C/C=C1\CCCC2(C)C1CCC2C(C)CCCC(C)C (stereo not drawn),-27%
8,NC1=NNC2(C(N)=N1)c1ccccc1-c1ccccc12,-22%
9,COc1cc2cc3c4cc(OC)c(OC)cc4cc[n+]3c(C)c2cc1OC,-22%
10,COC(=O)NC1C(C)OC(OC2C/C=C(/C)C3C=CC4C(OC5CC(OC6CC(O)C(OC7CC(O)C(OC)C(C)O7)C(C)O6)C(O)C(C)O5)C(C)CC(C)C4C3(C)/C(O)=C3\C(=O)OC4(CC(C)C(CO)=CC4/C=C\2C)C3=O)CC1(C)[N+](=O)[O-] (stereo not drawn),19%
11,O=C1CSC(c2cccc(Cl)c2)N1c1ccc(-c2ccc(-n3c(-c4ccccc4)nc4ccccc4c3=O)cc2)cc1 (stereo not drawn),9%
12,CCOC(=O)C(C(=O)OCC)=P(c1ccccc1)(c1ccccc1)c1ccccc1,2%
13,COc1ccc(N=CN(C)C)c(C)c1,-54%
14,Cc1cc(S(=O)(=O)Nc2nnc3cnc4ccccc4n23)c(S)cc1Cl,3%
15,O=C(Oc1ccc2c(c1)CN(Cc1ccccc1)CO2)c1ccccc1,11%
16,CN(C)[C@@H]1C(=O)C(C(N)=O)=C(O)[C@@]2(O)C(=O)C3=C(O)c4c(O)cccc4C[C@H]3C[C@@H]12,-5%
17,O=[N+]([O-])c1ccc2c(c1)/C(=N/N=C1c3ccccc3Cc3ccccc31)c1cc([N+](=O)[O-])cc([N+](=O)[O-])c1-2,53%
18,Cc1nc2c(Br)cc(Br)cc2c(=O)n1-c1ccccc1NC1OCC(O)C(O)C1O (stereo not drawn),4%
19,Cc1cc(N(CCOS(C)(=O)=O)CCOS(C)(=O)=O)ccc1C=Nc1ccc(-c2nc(Cc3ccccc3)sc2C)cc1,38%
